For some assays here: Entries with a potency or affinity are not part of this list. Active and inactive are the calls of the source. Unless noted, how the calls were made is not given here.
How the values were obtained:
[1] = antimalarial activity against Dd2 strain (AID 2302;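 active means growth inhibition above 50% at the single 2 µM test dose, taken to imply half-maximal potency below 2 µM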;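 further: 0% = DMSO untreated growth and 100% = chloroquine plus artemisinin killed control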); conditions: P. falciparum Dd2 in RBCs, LDH growth readout, 72 h; at 2 µM; active compounds read high
[2] = human hepatoma cell viability loss – ATP luminescence, cytotoxicity control for P. falciparum antimalarial project, primary screen (AID 2303;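 active means inhibition above 50%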;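 further: 0% = DMSO wells and 100% = digitonin-killed cells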); conditions: HepG2 viability, 24-48 h, at 10 µM, active compounds read high
[3] = molecular target: L-lactate dehydrogenase (Plasmodium falciparum (isolate CDC / Honduras)) (UniProt Q27743); test: PfLDH activity inhibition – cell lysate, 3D7 strain, counter-screen for P. falciparum growth inhibition project (AID 2304);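 further: 0% = vehicle and 100% = reference inhibitor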; conditions: P. falciparum 3D7 crude extract, LDH APAD/NBT absorbance; at 2 µM; active compounds read high
Chain of L-lactate dehydrogenase (Plasmodium falciparum (isolate CDC / Honduras)) (Q27743 whole entry, looked up): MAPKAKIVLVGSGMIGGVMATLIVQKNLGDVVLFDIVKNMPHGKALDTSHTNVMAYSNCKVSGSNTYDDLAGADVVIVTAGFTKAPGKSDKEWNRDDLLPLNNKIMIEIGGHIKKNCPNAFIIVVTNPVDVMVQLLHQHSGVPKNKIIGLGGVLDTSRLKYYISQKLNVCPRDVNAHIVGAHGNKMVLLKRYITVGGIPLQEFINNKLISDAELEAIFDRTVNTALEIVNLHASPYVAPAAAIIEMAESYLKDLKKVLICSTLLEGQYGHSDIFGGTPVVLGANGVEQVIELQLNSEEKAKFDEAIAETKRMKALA

[4] = inhibition of 3D7 malaria parasite growth – strain 3D7 (AID 2306);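 further: 0% = DMSO wells and 100% = chloroquine plus artemisinin control wells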; conditions: P. falciparum 3D7 erythrocytic growth, LDH absorbance, 72 h; at 2 µM; active compounds read high
[5] = molecular target: Calcium-dependent protein kinase 1 (Plasmodium falciparum (isolate 3D7)) (UniProt P62344); test: PfCDPK1 kinase inhibitors, biochemical, TCAMS library (AID 1159585; cut-off not given, nearly all actives have IC50 up to about 0.98 µM;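 further: inhibitors leave more ATP so luminescence rises with inhibition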); conditions: recombinant PfCDPK1, Kinase-Glo ATP depletion luminescence
Chain of Calcium-dependent protein kinase 1 (Plasmodium falciparum (isolate 3D7)) (P62344 whole entry, looked up): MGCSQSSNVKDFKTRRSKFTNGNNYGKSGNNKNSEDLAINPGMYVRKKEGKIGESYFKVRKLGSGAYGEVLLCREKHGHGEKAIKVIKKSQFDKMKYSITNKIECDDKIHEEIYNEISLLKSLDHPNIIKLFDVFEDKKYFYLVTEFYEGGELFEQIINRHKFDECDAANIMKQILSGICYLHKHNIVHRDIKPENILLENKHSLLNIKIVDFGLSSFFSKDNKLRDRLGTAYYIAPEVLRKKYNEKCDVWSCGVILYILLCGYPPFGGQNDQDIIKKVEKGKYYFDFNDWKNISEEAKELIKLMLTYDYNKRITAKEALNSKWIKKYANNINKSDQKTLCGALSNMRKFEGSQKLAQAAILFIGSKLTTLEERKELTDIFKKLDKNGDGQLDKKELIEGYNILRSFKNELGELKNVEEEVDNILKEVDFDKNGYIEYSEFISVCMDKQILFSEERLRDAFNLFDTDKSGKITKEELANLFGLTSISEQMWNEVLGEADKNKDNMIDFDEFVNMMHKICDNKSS

[6] = molecular target: Plasmodium falciparum protein kinase 6 (PK6, PF3D7_1337100) (UniProt Q8IDW1); test: PfPK6 kinase inhibitors, biochemical, TCAMS library (AID 1159586); conditions: recombinant PfPK6, Kinase-Glo ATP depletion luminescence
Chain of Plasmodium falciparum protein kinase 6 (PK6, PF3D7_1337100) (Q8IDW1 1-305): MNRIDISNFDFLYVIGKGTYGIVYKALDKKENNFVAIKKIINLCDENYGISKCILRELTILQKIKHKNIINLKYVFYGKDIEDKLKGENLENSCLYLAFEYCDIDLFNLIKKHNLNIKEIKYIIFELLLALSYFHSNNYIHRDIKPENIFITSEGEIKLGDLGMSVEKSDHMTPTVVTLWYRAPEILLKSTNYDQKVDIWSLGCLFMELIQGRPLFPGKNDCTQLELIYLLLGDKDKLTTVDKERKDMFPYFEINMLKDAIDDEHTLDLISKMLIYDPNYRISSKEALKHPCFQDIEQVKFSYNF

[7] = molecular target: Protein kinase 7 (PK7), Plasmodium falciparum 3D7 (PF3D7_0213400) (UniProt Q7YTF7); test: inhibition of Plasmodium PK7 catalytic activity – biochemical, TCAMS antimalarial set, Kinase-Glo luminescence (AID 1159587); conditions: recombinant PfPK7, Kinase-Glo ATP depletion luminescence
Chain of Protein kinase 7 (PK7), Plasmodium falciparum 3D7 (PF3D7_0213400) (Q7YTF7 1-343): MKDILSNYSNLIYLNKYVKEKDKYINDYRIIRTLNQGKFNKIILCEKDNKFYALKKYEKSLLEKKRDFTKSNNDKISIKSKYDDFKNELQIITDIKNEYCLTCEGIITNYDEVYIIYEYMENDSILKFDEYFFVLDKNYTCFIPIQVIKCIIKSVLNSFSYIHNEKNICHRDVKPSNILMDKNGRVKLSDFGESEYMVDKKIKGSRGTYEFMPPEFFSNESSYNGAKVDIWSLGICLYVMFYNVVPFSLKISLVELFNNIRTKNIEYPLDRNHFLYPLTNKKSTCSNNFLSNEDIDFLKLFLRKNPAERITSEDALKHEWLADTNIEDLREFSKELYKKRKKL

[8] = molecular target: Calcium-dependent protein kinase 4 (Plasmodium falciparum (isolate 3D7)) (UniProt Q8IBS5); test: PfCDPK4 kinase inhibitors, biochemical, TCAMS library (AID 1159588; cut-off not given, nearly all actives have IC50 up to about 0.91 µM); conditions: recombinant PfCDPK4, Kinase-Glo ATP depletion luminescence
Chain of Calcium-dependent protein kinase 4 (Plasmodium falciparum (isolate 3D7)) (Q8IBS5 whole entry, looked up): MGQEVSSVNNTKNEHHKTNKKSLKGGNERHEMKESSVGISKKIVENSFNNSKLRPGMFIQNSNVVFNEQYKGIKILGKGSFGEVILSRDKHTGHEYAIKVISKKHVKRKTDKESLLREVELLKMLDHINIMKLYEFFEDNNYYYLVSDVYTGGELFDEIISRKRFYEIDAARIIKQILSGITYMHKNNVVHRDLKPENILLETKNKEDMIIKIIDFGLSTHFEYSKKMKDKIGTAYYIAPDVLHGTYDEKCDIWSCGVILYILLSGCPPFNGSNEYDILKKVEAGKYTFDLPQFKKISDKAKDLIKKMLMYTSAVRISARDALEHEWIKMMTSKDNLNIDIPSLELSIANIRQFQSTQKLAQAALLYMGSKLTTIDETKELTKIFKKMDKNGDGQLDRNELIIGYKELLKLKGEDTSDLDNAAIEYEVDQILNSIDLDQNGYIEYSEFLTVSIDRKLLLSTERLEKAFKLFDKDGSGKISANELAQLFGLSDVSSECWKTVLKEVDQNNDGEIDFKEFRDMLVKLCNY

O=C(NCCCCCN1CCC(c2c[nH]c3ccccc23)C1)Nc1ccc(Cl)c(Cl)c1 (stereo not given)
inactive: growth inhibition [1] 19% | inhibition [2] 28% | inhibition [3] 1% | outcome [5] | outcome [6] | outcome [7] | outcome [8]
active: growth inhibition [4] 95%

Cc1ccccc1C1CCN(C2CCC(NC(=O)/C=C/c3c(F)ccc(F)c3F)CC2)CC1 (stereo not given)
inactive: growth inhibition [1] 33% | inhibition [2] 37% | inhibition [3] 1% | outcome [5] | outcome [6] | outcome [7] | outcome [8]
active: growth inhibition [4] 82%

CCOc1ccc(C(=O)N2CCOC(CCN3CCC4(CCc5ccccc54)CC3)(c3ccc(Cl)c(Cl)c3)C2)cc1 (stereo not given)
active: growth inhibition [4] 81%
inactive: growth inhibition [1] 25% | inhibition [2] 25% | inhibition [3] 1% | outcome [5] | outcome [6] | outcome [7] | outcome [8]

CC(C)(C)c1ccc(NC(=O)c2ccc(CN3CCCN(Cc4ccsc4)CC3)cc2)cc1
active: inhibition [2] 50% | growth inhibition [4] 96%
inactive: growth inhibition [1] -1% | inhibition [3] -7% | outcome [5] | outcome [6] | outcome [7] | outcome [8]

CN(C)CCCn1c(N)c(-c2nc3ccccc3[nH]2)c2nc(C#N)c(C#N)nc21
active: growth inhibition [1] 101% | inhibition [2] 100% | growth inhibition [4] 102%
inactive: inhibition [3] -1% | outcome [5] | outcome [6] | outcome [7] | outcome [8]

COc1ccc(Nc2ncc3c(-c4cccc(NC(=O)Cc5cccnc5)c4)c[nH]c3n2)cc1OC
active: growth inhibition [1] 85% | growth inhibition [4] 98%
inactive: inhibition [2] 27% | inhibition [3] 1% | outcome [5] | outcome [6] | outcome [7] | outcome [8]

Cc1ccc(Cn2c(N3CCC(C(=O)NCc4ccccn4)CC3)nc3ccccc32)cc1
active: growth inhibition [1] 99% | growth inhibition [4] 100%
inactive: inhibition [2] -8% | inhibition [3] 8% | outcome [5] | outcome [6] | outcome [7] | outcome [8]

COc1ccc2c(NN=Cc3cccc(Cl)c3)cc(C)nc2c1
active: growth inhibition [1] 99% | growth inhibition [4] 103%
inactive: inhibition [2] 3% | inhibition [3] 3% | outcome [5] | outcome [6] | outcome [7] | outcome [8]

O=C(Nc1cccnc1)c1ccc(-c2cc3ccncc3cc2OC2CCNCC2)s1
active: growth inhibition [4] 97%
inactive: growth inhibition [1] 12% | inhibition [2] -5% | inhibition [3] 1% | outcome [5] | outcome [6] | outcome [7] | outcome [8]

COc1ccc2c(c1)CCCC2C(C)NCC(O)c1cccc(C(F)(F)F)c1 (stereo not given)
inactive: inhibition [2] 3% | inhibition [3] -3% | outcome [5] | outcome [6] | outcome [7] | outcome [8]
active: growth inhibition [1] 99% | growth inhibition [4] 99%

Cc1cc(CN2CCC(Nc3ncc(-c4ccsc4)c4nc(C(F)(F)F)ccc34)CC2)no1
active: growth inhibition [1] 67% | growth inhibition [4] 81%
inactive: inhibition [2] 8% | inhibition [3] -3% | outcome [5] | outcome [6] | outcome [7] | outcome [8]

O=C1COc2ccc(S(=O)(=O)N3CCC[C@@H]3CCN3CCC(c4c[nH]c5cnccc45)CC3)cc2N1
inactive: growth inhibition [1] 6% | inhibition [2] -8% | inhibition [3] 1% | outcome [5] | outcome [6] | outcome [7] | outcome [8]
active: growth inhibition [4] 101%

COc1ccc2ncc(Cl)c(CCN3CC[C@@H](CNCc4cc5c(cn4)OCS5)C3)c2n1
inactive: growth inhibition [1] 31% | inhibition [2] 22% | inhibition [3] 3% | outcome [5] | outcome [6] | outcome [7] | outcome [8]
active: growth inhibition [4] 99%

CC(C)C[C@H](NC(=O)c1ccc(OCCN2CCOCC2)cc1)C(=O)N[C@H](/C=N/N1CCNC1=O)CCc1ccccc1
active: growth inhibition [1] 94% | growth inhibition [4] 89%
inactive: inhibition [2] 1% | inhibition [3] 4% | outcome [5] | outcome [6] | outcome [7] | outcome [8]

COc1cc(O)c2c(=O)c(OC)c(-c3cccc(Cl)c3OCC(=O)O)oc2c1OC
inactive: growth inhibition [1] -2% | inhibition [2] -6% | inhibition [3] -1% | outcome [5] | outcome [6] | outcome [7] | outcome [8]
active: growth inhibition [4] 100%

CCCCCCCc1c(C)[nH]c2ccccc2c1=O
inactive: inhibition [2] -14% | inhibition [3] -7% | outcome [5] | outcome [6] | outcome [7] | outcome [8]
active: growth inhibition [1] 96% | growth inhibition [4] 98%

CON=C1CCC(Cn2ccnc2)(c2ccc(Cl)cc2Cl)CC1 (stereo not given)
inactive: inhibition [2] 7% | inhibition [3] -5% | outcome [5] | outcome [6] | outcome [7] | outcome [8]
active: growth inhibition [1] 56% | growth inhibition [4] 100%

CC(C)C[C@H](NC(=O)c1cc(-c2ccc(F)cc2)no1)C(=O)O (tested in a mixture with another compound)
active: growth inhibition [4] 82%
inactive: growth inhibition [1] 4% | inhibition [2] 7% | inhibition [3] -2% | outcome [5] | outcome [6] | outcome [7] | outcome [8]

COc1ccc2nc(C)cc(NN=Cc3ccc(F)cc3)c2c1
active: growth inhibition [1] 99% | growth inhibition [4] 100%
inactive: inhibition [2] 5% | inhibition [3] -8% | outcome [5] | outcome [6] | outcome [7] | outcome [8]

Fc1cc(Cl)ccc1Nc1ccnc2cc(-c3ccc(CN4CCSCC4)o3)ccc12
active: growth inhibition [1] 99% | growth inhibition [4] 100%
inactive: inhibition [2] 17% | inhibition [3] 0% | outcome [5] | outcome [6] | outcome [7] | outcome [8]

NS(=O)(=O)c1cccc(-c2ccc3nccc(-c4cccc(S(N)(=O)=O)c4)c3c2)c1
inactive: inhibition [2] 40% | inhibition [3] 4% | outcome [5] | outcome [6] | outcome [7] | outcome [8]
active: growth inhibition [1] 99% | growth inhibition [4] 98%

O[C@@H](c1cccc(OCc2ccccc2)c1)[C@@H]1CN(CCc2ccccc2)CC[C@@]1(O)c1ccccc1
active: growth inhibition [1] 98% | growth inhibition [4] 98%
inactive: inhibition [2] 7% | inhibition [3] -4% | outcome [5] | outcome [6] | outcome [7] | outcome [8]

Cn1cncc1C(=O)Nc1cccc(-c2cccc(-c3nc4ccccc4[nH]3)c2)c1
active: growth inhibition [4] 102%
inactive: growth inhibition [1] 35% | inhibition [2] 9% | inhibition [3] 3% | outcome [5] | outcome [6] | outcome [7] | outcome [8]

Cc1cccc(C)c1CNc1nc(N2CCOCC2)cc2c(C)c(C)[nH]c12
active: growth inhibition [1] 64% | inhibition [2] 51% | growth inhibition [4] 92%
inactive: inhibition [3] -4% | outcome [5] | outcome [6] | outcome [7] | outcome [8]

O=C(Nc1ccc(F)c(F)c1)c1ccc(CN2CCCN(Cc3cccc(O)c3)CC2)cc1
active: growth inhibition [1] 57% | growth inhibition [4] 92%
inactive: inhibition [2] 43% | inhibition [3] -1% | outcome [5] | outcome [6] | outcome [7] | outcome [8]

FC(F)(F)COc1ccc(CCNCCCCNCCc2ccc(OCC(F)(F)F)c3ccccc23)c2ccccc12
active: growth inhibition [1] 70% | inhibition [2] 100% | growth inhibition [4] 99%
inactive: inhibition [3] 4% | outcome [5] | outcome [6] | outcome [7] | outcome [8]

CC[C@H](C)CNC(=O)c1ccnc(-c2cccc(CN3CCC(N4CCCC4)CC3)c2)c1
active: growth inhibition [4] 97%
inactive: growth inhibition [1] 12% | inhibition [2] -8% | inhibition [3] -2% | outcome [5] | outcome [6] | outcome [7] | outcome [8]

CC(C)(C)NCC(O)COc1ccc(Cl)cc1C1=NNC(=O)CC1 (stereo not given)
inactive: growth inhibition [1] -1% | inhibition [2] 6% | inhibition [3] -2% | outcome [5] | outcome [6] | outcome [7] | outcome [8]
active: growth inhibition [4] 96%

O=C(CN1CCN(C(=O)c2ccco2)CC1)Nc1ccc(Br)cc1Cl
inactive: inhibition [2] 10% | inhibition [3] -6% | outcome [5] | outcome [6] | outcome [7] | outcome [8]
active: growth inhibition [1] 79% | growth inhibition [4] 88%

COc1ccc2cc(CNCCCCCCNCc3ccc4cc(OC)ccc4c3)ccc2c1
active: growth inhibition [1] 92% | inhibition [2] 100% | growth inhibition [4] 100%
inactive: inhibition [3] -6% | outcome [5] | outcome [6] | outcome [7] | outcome [8]

C1=CN(Cc2ccccc2)C=CC1=C1C=Nc2ccccc21
inactive: inhibition [2] 8% | inhibition [3] -3% | outcome [5] | outcome [6] | outcome [7] | outcome [8]
active: growth inhibition [1] 69% | growth inhibition [4] 90%

O=C(Nc1cc(F)cc(F)c1)N[C@H]1CCN(CCCCCNC(=O)[C@@H]2C[C@H]2c2ccc(Cl)c(Cl)c2)C1
inactive: growth inhibition [1] -4% | inhibition [2] 24% | inhibition [3] -3% | outcome [5] | outcome [6] | outcome [7] | outcome [8]
active: growth inhibition [4] 88%

NC(N)=Nc1nc(-c2cc(NC(=O)C(F)(F)F)cc([N+](=O)[O-])c2)cs1
inactive: inhibition [2] 7% | inhibition [3] 5% | outcome [5] | outcome [6] | outcome [7] | outcome [8]
active: growth inhibition [1] 51% | growth inhibition [4] 98%

COc1cc(Cc2cnc(N)nc2N)cc(OCCCOc2ccccc2)c1OC
inactive: growth inhibition [1] 2% | inhibition [2] 7% | inhibition [3] -4% | outcome [5] | outcome [6] | outcome [7] | outcome [8]
active: growth inhibition [4] 94%

CCOc1ccc(N2CCN(CCCCNC(=O)c3ccc(NC(=O)c4ccc(Cl)cc4)cc3)CC2)c(OCC)c1
active: growth inhibition [1] 65% | growth inhibition [4] 102%
inactive: inhibition [2] 36% | inhibition [3] 2% | outcome [5] | outcome [6] | outcome [7] | outcome [8]

Oc1ccccc1CN1CCCC(COC(c2ccc(F)cc2)c2ccc(F)cc2)C1 (stereo not given)
inactive: inhibition [2] 19% | inhibition [3] 1% | outcome [5] | outcome [6] | outcome [7] | outcome [8]
active: growth inhibition [1] 98% | growth inhibition [4] 97%

Oc1cccc(CCNCCCCCCNCCc2ccc(Cl)cc2)c1
inactive: growth inhibition [1] -3% | inhibition [2] 23% | inhibition [3] -1% | outcome [5] | outcome [6] | outcome [7] | outcome [8]
active: growth inhibition [4] 96%

CC(C)[C@H](NC(=O)c1ccc(O)c(-c2cccc(C(F)(F)F)c2)c1)C(=O)NC1CCCc2ccccc21 (stereo not given in full)
active: growth inhibition [4] 82%
inactive: growth inhibition [1] 25% | inhibition [2] 2% | inhibition [3] 7% | outcome [5] | outcome [6] | outcome [7] | outcome [8]

O=C(/C=C/c1ccc(Cl)c(Cl)c1)N1CCC(C(O)CN2CCC(c3c[nH]c4ccccc34)CC2)CC1 (stereo not given)
inactive: growth inhibition [1] 46% | inhibition [2] 14% | inhibition [3] -4% | outcome [5] | outcome [6] | outcome [7] | outcome [8]
active: growth inhibition [4] 99%

CCC(Cc1ccccc1)c1cc(O)c(Cc2ccc(-c3ccccc3)cc2)c(=O)o1 (stereo not given)
inactive: growth inhibition [1] -3% | inhibition [2] 3% | inhibition [3] -1% | outcome [5] | outcome [6] | outcome [7] | outcome [8]
active: growth inhibition [4] 89%

Source: PubChem BioAssay
